# Test results from publication PMC11006913.
# Positions count from the first letter of the chain named.
# Tests used:
# Experiment in all cases: PBM; 200 nM protein, PBS
# Details in all cases: dsDNA, one strand shown
# [1] = target: NKX2-5 (Homo sapiens, UniProt P52952 125-210, R139K)
# [2] = target: T1, NKX2-4 (Homo sapiens, UniProt Q9H2Z4 175-261, P217L)
# T1 sequence: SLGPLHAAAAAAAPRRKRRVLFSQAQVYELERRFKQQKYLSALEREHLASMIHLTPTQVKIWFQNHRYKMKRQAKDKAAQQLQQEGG
# [3] = target: T2, NKX2-4 (Homo sapiens, UniProt Q9H2Z4 175-261, T231S)
# T2 sequence: T1 sequence with L43P, T57S
# [4] = target: T3, NKX2-4 (Homo sapiens, UniProt Q9H2Z4 175-261)
# T3 sequence: T1 sequence with L43P
# [5] = target: T4, NKX2-6 (Homo sapiens, UniProt A6NCS4 118-204, R150C)
# T4 sequence: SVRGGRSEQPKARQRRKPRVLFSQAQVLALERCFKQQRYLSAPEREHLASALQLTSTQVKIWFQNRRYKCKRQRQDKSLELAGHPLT
# [6] = target: T5, NKX2-6 (Homo sapiens, UniProt A6NCS4 118-204)
# T5 sequence: T4 sequence with C33R
# [7] = target: T6, NKX2-4 (Homo sapiens, UniProt Q9H2Z4 175-261, R246Q)
# T6 sequence: T1 sequence with L43P, R72Q
# [8] = target: T7, NKX2-6 (Homo sapiens, UniProt A6NCS4 118-204, F151L)
# T7 sequence: T4 sequence with C33R, F34L
# [9] = target: NKX3-2 (Homo sapiens, UniProt P78367 192-278, P234S)
# Sequence of NKX3-2 (Homo sapiens, UniProt P78367 192-278, P234S) (P78367 192-278 P234S): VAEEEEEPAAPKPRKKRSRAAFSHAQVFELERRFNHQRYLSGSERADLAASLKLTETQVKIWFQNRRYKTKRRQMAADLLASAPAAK
# [10] = target: NKX2-5 (Homo sapiens, UniProt P52952 125-210)
# Sequence of NKX2-5 (Homo sapiens, UniProt P52952 125-210) (P52952 125-210): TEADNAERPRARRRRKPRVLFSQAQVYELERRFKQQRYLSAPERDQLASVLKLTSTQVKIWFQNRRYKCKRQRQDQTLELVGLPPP
# [11] = target: NKX3-2 (Homo sapiens, UniProt P78367 192-278)
# Sequence of NKX3-2 (Homo sapiens, UniProt P78367 192-278) (P78367 192-278): as the sequence (P78367 192-278 P234S) above, with S43P counted along it
# Sequence of NKX2-5 (Homo sapiens, UniProt P52952 125-210, R139K) (P52952 125-210 R139K): as the sequence (P52952 125-210) above, with R15K counted along it
Sequence,binding signal [1],binding signal [2],binding signal [3],binding signal [4],binding signal [5],binding signal [6],binding signal [7],binding signal [8],binding signal [9],binding signal [10],binding signal [11]
GCACTTCA,"12.5 upbm affinity estimate (log intensity, higher = more binding, comparable within an allelic series)","12.6 upbm affinity estimate (log intensity, higher = more binding, comparable within an allelic series)","13 upbm affinity estimate (log intensity, higher = more binding, comparable within an allelic series)","12.5 upbm affinity estimate (log intensity, higher = more binding, comparable within an allelic series)","11.7 upbm affinity estimate (log intensity, higher = more binding, comparable within an allelic series)","13.3 upbm affinity estimate (log intensity, higher = more binding, comparable within an allelic series)","13.2 upbm affinity estimate (log intensity, higher = more binding, comparable within an allelic series)","11.1 upbm affinity estimate (log intensity, higher = more binding, comparable within an allelic series)","12.6 upbm affinity estimate (log intensity, higher = more binding, comparable within an allelic series)","12.4 upbm affinity estimate (log intensity, higher = more binding, comparable within an allelic series)","12.6 upbm affinity estimate (log intensity, higher = more binding, comparable within an allelic series)"
CCTCTTGA,"12.5 upbm affinity estimate (log intensity, higher = more binding, comparable within an allelic series)","12.7 upbm affinity estimate (log intensity, higher = more binding, comparable within an allelic series)","13 upbm affinity estimate (log intensity, higher = more binding, comparable within an allelic series)","12.5 upbm affinity estimate (log intensity, higher = more binding, comparable within an allelic series)","11.7 upbm affinity estimate (log intensity, higher = more binding, comparable within an allelic series)","13.4 upbm affinity estimate (log intensity, higher = more binding, comparable within an allelic series)","13.2 upbm affinity estimate (log intensity, higher = more binding, comparable within an allelic series)","10.5 upbm affinity estimate (log intensity, higher = more binding, comparable within an allelic series)",,"12.5 upbm affinity estimate (log intensity, higher = more binding, comparable within an allelic series)",
ATTAAGTG,"12.7 upbm affinity estimate (log intensity, higher = more binding, comparable within an allelic series)","12.5 upbm affinity estimate (log intensity, higher = more binding, comparable within an allelic series)","12.9 upbm affinity estimate (log intensity, higher = more binding, comparable within an allelic series)","12.4 upbm affinity estimate (log intensity, higher = more binding, comparable within an allelic series)","11.8 upbm affinity estimate (log intensity, higher = more binding, comparable within an allelic series)","13.7 upbm affinity estimate (log intensity, higher = more binding, comparable within an allelic series)","13 upbm affinity estimate (log intensity, higher = more binding, comparable within an allelic series)","11 upbm affinity estimate (log intensity, higher = more binding, comparable within an allelic series)","12.7 upbm affinity estimate (log intensity, higher = more binding, comparable within an allelic series)","12.6 upbm affinity estimate (log intensity, higher = more binding, comparable within an allelic series)","12.8 upbm affinity estimate (log intensity, higher = more binding, comparable within an allelic series)"
AAGTACCT,"12.6 upbm affinity estimate (log intensity, higher = more binding, comparable within an allelic series)","12.5 upbm affinity estimate (log intensity, higher = more binding, comparable within an allelic series)","12.9 upbm affinity estimate (log intensity, higher = more binding, comparable within an allelic series)","12.4 upbm affinity estimate (log intensity, higher = more binding, comparable within an allelic series)","11.7 upbm affinity estimate (log intensity, higher = more binding, comparable within an allelic series)","13.4 upbm affinity estimate (log intensity, higher = more binding, comparable within an allelic series)","12.9 upbm affinity estimate (log intensity, higher = more binding, comparable within an allelic series)","10.6 upbm affinity estimate (log intensity, higher = more binding, comparable within an allelic series)","12.6 upbm affinity estimate (log intensity, higher = more binding, comparable within an allelic series)","12.4 upbm affinity estimate (log intensity, higher = more binding, comparable within an allelic series)","12.6 upbm affinity estimate (log intensity, higher = more binding, comparable within an allelic series)"
CACTTATC,"12.8 upbm affinity estimate (log intensity, higher = more binding, comparable within an allelic series)","12.7 upbm affinity estimate (log intensity, higher = more binding, comparable within an allelic series)","13 upbm affinity estimate (log intensity, higher = more binding, comparable within an allelic series)","12.5 upbm affinity estimate (log intensity, higher = more binding, comparable within an allelic series)","12.1 upbm affinity estimate (log intensity, higher = more binding, comparable within an allelic series)","13.8 upbm affinity estimate (log intensity, higher = more binding, comparable within an allelic series)","13.2 upbm affinity estimate (log intensity, higher = more binding, comparable within an allelic series)","11.2 upbm affinity estimate (log intensity, higher = more binding, comparable within an allelic series)","12.7 upbm affinity estimate (log intensity, higher = more binding, comparable within an allelic series)","12.8 upbm affinity estimate (log intensity, higher = more binding, comparable within an allelic series)","12.8 upbm affinity estimate (log intensity, higher = more binding, comparable within an allelic series)"
ACACTTAA,"13 upbm affinity estimate (log intensity, higher = more binding, comparable within an allelic series)","12.6 upbm affinity estimate (log intensity, higher = more binding, comparable within an allelic series)","13 upbm affinity estimate (log intensity, higher = more binding, comparable within an allelic series)","12.5 upbm affinity estimate (log intensity, higher = more binding, comparable within an allelic series)","12 upbm affinity estimate (log intensity, higher = more binding, comparable within an allelic series)","13.8 upbm affinity estimate (log intensity, higher = more binding, comparable within an allelic series)","13.1 upbm affinity estimate (log intensity, higher = more binding, comparable within an allelic series)","11.5 upbm affinity estimate (log intensity, higher = more binding, comparable within an allelic series)","12.7 upbm affinity estimate (log intensity, higher = more binding, comparable within an allelic series)","12.8 upbm affinity estimate (log intensity, higher = more binding, comparable within an allelic series)","12.8 upbm affinity estimate (log intensity, higher = more binding, comparable within an allelic series)"
TAAGTGGA,"13.2 upbm affinity estimate (log intensity, higher = more binding, comparable within an allelic series)","12.8 upbm affinity estimate (log intensity, higher = more binding, comparable within an allelic series)","13.2 upbm affinity estimate (log intensity, higher = more binding, comparable within an allelic series)","12.6 upbm affinity estimate (log intensity, higher = more binding, comparable within an allelic series)","12.3 upbm affinity estimate (log intensity, higher = more binding, comparable within an allelic series)","13.9 upbm affinity estimate (log intensity, higher = more binding, comparable within an allelic series)","13.3 upbm affinity estimate (log intensity, higher = more binding, comparable within an allelic series)","11.3 upbm affinity estimate (log intensity, higher = more binding, comparable within an allelic series)","13.2 upbm affinity estimate (log intensity, higher = more binding, comparable within an allelic series)","13.1 upbm affinity estimate (log intensity, higher = more binding, comparable within an allelic series)","13.3 upbm affinity estimate (log intensity, higher = more binding, comparable within an allelic series)"
AGTACTTA,"12.9 upbm affinity estimate (log intensity, higher = more binding, comparable within an allelic series)","12.6 upbm affinity estimate (log intensity, higher = more binding, comparable within an allelic series)","13.1 upbm affinity estimate (log intensity, higher = more binding, comparable within an allelic series)","12.5 upbm affinity estimate (log intensity, higher = more binding, comparable within an allelic series)","12 upbm affinity estimate (log intensity, higher = more binding, comparable within an allelic series)","13.8 upbm affinity estimate (log intensity, higher = more binding, comparable within an allelic series)","13.1 upbm affinity estimate (log intensity, higher = more binding, comparable within an allelic series)","11.2 upbm affinity estimate (log intensity, higher = more binding, comparable within an allelic series)","12.6 upbm affinity estimate (log intensity, higher = more binding, comparable within an allelic series)","12.8 upbm affinity estimate (log intensity, higher = more binding, comparable within an allelic series)","12.7 upbm affinity estimate (log intensity, higher = more binding, comparable within an allelic series)"
AAGTGGCT,"12.5 upbm affinity estimate (log intensity, higher = more binding, comparable within an allelic series)","12.5 upbm affinity estimate (log intensity, higher = more binding, comparable within an allelic series)","12.9 upbm affinity estimate (log intensity, higher = more binding, comparable within an allelic series)","12.4 upbm affinity estimate (log intensity, higher = more binding, comparable within an allelic series)","11.8 upbm affinity estimate (log intensity, higher = more binding, comparable within an allelic series)","13.4 upbm affinity estimate (log intensity, higher = more binding, comparable within an allelic series)","13 upbm affinity estimate (log intensity, higher = more binding, comparable within an allelic series)","10.6 upbm affinity estimate (log intensity, higher = more binding, comparable within an allelic series)","12.8 upbm affinity estimate (log intensity, higher = more binding, comparable within an allelic series)","12.4 upbm affinity estimate (log intensity, higher = more binding, comparable within an allelic series)","12.9 upbm affinity estimate (log intensity, higher = more binding, comparable within an allelic series)"
GGTACTTA,"13.1 upbm affinity estimate (log intensity, higher = more binding, comparable within an allelic series)","12.6 upbm affinity estimate (log intensity, higher = more binding, comparable within an allelic series)","13 upbm affinity estimate (log intensity, higher = more binding, comparable within an allelic series)","12.5 upbm affinity estimate (log intensity, higher = more binding, comparable within an allelic series)","12 upbm affinity estimate (log intensity, higher = more binding, comparable within an allelic series)","13.8 upbm affinity estimate (log intensity, higher = more binding, comparable within an allelic series)","13.1 upbm affinity estimate (log intensity, higher = more binding, comparable within an allelic series)","11 upbm affinity estimate (log intensity, higher = more binding, comparable within an allelic series)","12.8 upbm affinity estimate (log intensity, higher = more binding, comparable within an allelic series)","12.9 upbm affinity estimate (log intensity, higher = more binding, comparable within an allelic series)","12.8 upbm affinity estimate (log intensity, higher = more binding, comparable within an allelic series)"
CCACTTGA,"13.4 upbm affinity estimate (log intensity, higher = more binding, comparable within an allelic series)","12.9 upbm affinity estimate (log intensity, higher = more binding, comparable within an allelic series)","13.3 upbm affinity estimate (log intensity, higher = more binding, comparable within an allelic series)","12.8 upbm affinity estimate (log intensity, higher = more binding, comparable within an allelic series)","12.3 upbm affinity estimate (log intensity, higher = more binding, comparable within an allelic series)","13.9 upbm affinity estimate (log intensity, higher = more binding, comparable within an allelic series)","13.5 upbm affinity estimate (log intensity, higher = more binding, comparable within an allelic series)","11.5 upbm affinity estimate (log intensity, higher = more binding, comparable within an allelic series)","12.5 upbm affinity estimate (log intensity, higher = more binding, comparable within an allelic series)","13.2 upbm affinity estimate (log intensity, higher = more binding, comparable within an allelic series)","12.6 upbm affinity estimate (log intensity, higher = more binding, comparable within an allelic series)"
ATAAGTGC,"13 upbm affinity estimate (log intensity, higher = more binding, comparable within an allelic series)","12.7 upbm affinity estimate (log intensity, higher = more binding, comparable within an allelic series)","13.1 upbm affinity estimate (log intensity, higher = more binding, comparable within an allelic series)","12.6 upbm affinity estimate (log intensity, higher = more binding, comparable within an allelic series)","12.2 upbm affinity estimate (log intensity, higher = more binding, comparable within an allelic series)","13.8 upbm affinity estimate (log intensity, higher = more binding, comparable within an allelic series)","13.3 upbm affinity estimate (log intensity, higher = more binding, comparable within an allelic series)","11.4 upbm affinity estimate (log intensity, higher = more binding, comparable within an allelic series)","12.9 upbm affinity estimate (log intensity, higher = more binding, comparable within an allelic series)","12.9 upbm affinity estimate (log intensity, higher = more binding, comparable within an allelic series)","13 upbm affinity estimate (log intensity, higher = more binding, comparable within an allelic series)"
